Data reported in PubChem BioAssay (NCATS).
Records with an inconclusive call do not appear. The source made the active and inactive calls. Unless noted, the call rests on the fitted dose curve; in most records, active means well fitted curve in the direction sought with a large enough effect; inconclusive means small, poorly fitted or top-dose-only effect, or another doubt; inactive means no such curve, though single readings can be large; an effect the other way counts as inactive or inconclusive.

Key:
[1] = AP1 Signaling Pathway (AID 357; active means well fitted curve in either direction with a large enough effect, not every such curve was filed as active;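 further: ME-180 reporter cells stimulated with EGF at its EC50 level; on the % scale 0 is the no-effect control and ±100 the full control effect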); settings: ME-180 (cervical carcinoma) AP-1-bla reporter, EGF-induced, beta-lactamase ratio, 5 h; at 17.2 µM (top of the series) unless noted
Method in brief: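 Titration-series screen for positive or negative modulators of EC50 EGF-induced signaling in ME-180 cells carrying an AP-1-driven beta-lactamase reporter. After 5 hours at 37 degrees Celsius, CCF4 460nm/530nm emission ratio gave %Activity; AC50 values derived.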

[2] = NFAT Signaling Pathway (AID 444; active means well fitted curve in either direction with a large enough effect, not every such curve was filed as active;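 further: carbachol stimulus at about its EC50 of 1 µM final; on the % scale 0 is the no-effect control and ±100 the full control effect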); settings: Jurkat NFAT-bla M1, carbachol, beta-lactamase ratio, 5 h; at 17.2 µM (top of the series) unless noted
Method in brief: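 Jurkat cells with NFAT-driven β-lactamase reporter and co-expressed M1 receptor, stimulated with carbachol (final 1 uM, ~EC50), compound titration, 5 h at 37 °C. CCF4 loaded 1 h at RT; 460/530 nm ratio gave %activity and AC50.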

[3] = Stat Signaling Pathway (AID 446; active means well fitted curve in either direction with a large enough effect, not every such curve was filed as active;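 further: ME-180 cervical cancer cells given 40 pM IL-6 alongside compound; SIE-controlled beta-lactamase reporter measured as 460/530 nm FRET emission ratio; on the % scale 0 is the no-effect control and ±100 the full control effect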)
Method in brief: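 Compound effects on IL-6-induced STAT reporter activity were measured in ME-180 cells. After overnight culture, cells were co-treated with 40 pM IL-6 for 5 hrs before beta-lactamase substrate loading at room temperature.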

[4] = molecular target: Glucocorticoid receptor (Homo sapiens) (UniProt P04150); assay: GR-GFP Redistribution (AID 450;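 active means compounds whose dose series gives a full or clear partial fitted curve of increased nuclear translocation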; further: potency means the concentration at half of the fitted maximal effect); settings: U2OS GR-GFP nuclear translocation, laser cytometry, 2 h
[5] = molecular target: Glucocorticoid receptor (Homo sapiens) (UniProt P04150); assay: GR-EFC Redistribution (AID 451; calls by dose curve; further: potency means the concentration at half of the fitted maximal effect); settings: CHO-K1 GR-EFC translocation, beta-gal luminescence, 2 h
Method in brief: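 CHO-K1 cells expressing nuclear EA and GR-ED fragments of b-gal; compounds titrated up to 46 uM final, 2 h at 37 C. GR nuclear translocation read as complemented b-gal luminescence after 1 h RT detection.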

[6] = molecular target: Mitogen-activated protein kinase 10 (Mus musculus) (UniProt Q61831); assay: JNK3 AlphaScreen Assay (AID 530; active means well fitted curve in either direction with a large enough effect, not every such curve was filed as active;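 further: kinase came from lysate of stimulated human HepG2 cells; signal reports phosphorylation of biotinylated GST-cJun 1-79 at Ser73 with 10 µM ATP; on the % scale 0 is the no-effect control and ±100 the full control effect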)
Method in brief: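 Activity was read by AlphaScreen after JNK3-containing HepG2 lysate (cytokine pre-activated) phosphorylated biotinylated GST-cJun with 10 uM ATP at room temperature. Phospho-Ser73 cJun antibody with Protein-A acceptor beads provided detection.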

[7] = molecular target: 3',5'-cyclic-AMP phosphodiesterase 4B (Homo sapiens) (UniProt Q07343); assay: qHTS Assay for Inhibitors of PDE-IV (AID 607; active means well fitted activation curve with a large enough effect in the main read-out, with a control signal flat, not every such curve was filed as active; further: % of control where 0% means no effect)
Method in brief: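 ACTOne HEK293 cells carry a modified cAMP-gated CNG channel and express endogenous PDE4; plated 1000 cells/well, compounds up to 22.9 uM final. Membrane-potential dye fluorescence (ex 535/em 590) was read; parental cells received 10 uM forskolin + 100 uM RO 20-1724.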

[8] = molecular target: ATP-dependent 6-phosphofructokinase (Trypanosoma brucei brucei) (UniProt O15648); assay: qHTS Assay to Find Inhibitors of T. brucei phosphofructokinase: hit validation (AID 492961)
Method in brief: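 Inhibition of parasite PFK is measured as reduced ADP formation, quantified via luciferase after ATP depletion. Assay used 0.1 mM ATP, 0.5 mM F6P, 1.25 nM enzyme, 45 min incubation.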

[9] = molecular target: Ubiquitin carboxyl-terminal hydrolase 1 (Homo sapiens) (UniProt O94782); assay: Inhibitors of USP1/UAF1: Pilot qHTS (AID 504865);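 further: rhodamine fluorescence freed from ubiquitin-rhodamine substrate followed over time; top concentration of the series differs between compounds; on the % scale 0 is the no-effect control and ±100 the full control effect; nearly all actives have a fitted effect of over 35% in size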
Method in brief: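 Kinetic fluorescence assay: 1nM USP1/UAF1, 15 min compound preincubation, then 150nM Ub-Rho; 480/540 nm.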

[10] = molecular target: Luciferin 4-monooxygenase (Photinus pyralis) (UniProt P08659); assay: Biochemical firefly luciferase enzyme assay for NPC (AID 624030);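 further: purified P. pyralis luciferase at 10 nM with luciferin and ATP substrate; 0% = DMSO and -100% = full luciferase inhibition by PTC124 control; nearly all actives have a fitted effect of over 70% in size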
Method in brief: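 Purified P. pyralis luciferase at 10 nM in 50 mM Tris Acetate (final), luminescence read within 5 minutes of enzyme addition to compounds. Activity normalised to PTC124 versus DMSO; concentration-response curves classed by r2, magnitude and activity.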

[11] = S16 Schwann cell viability assay (CellTiter-Glo assay) (AID 624031);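 further: native untransfected S16 rat Schwann cells; cellular ATP luminescence as a viability measure; plate controls were DMSO-treated cells for no effect and cell-free wells for full effect; nearly all actives have a fitted effect of over 70% in size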
Method in brief: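 Cells were seeded at 500-750 per well in phenol red-free DMEM with 10% FBS and left overnight. Compounds or DMSO were pinned in, incubation ran 24 h at 37 °C/5% CO2, then CellTiter-Glo reagent was added and luminescence measured.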

[12] = S16 Schwann cell PMP22 intronic element firefly luciferase assay (AID 624032);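 further: plate controls were DMSO for no effect and PTC124 positive control mean for full effect; nearly all actives have a fitted effect of over 30% in size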
Method in brief: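 Rat S16 Schwann cells stably carrying firefly luciferase driven by a PMP22 intronic element, in 10% FBS, treated 24 h at 37 C. ONE-Glo luminescence normalized to PTC124 control and DMSO (0%); curves classed by r2, magnitude and activity.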

[13] = S16 Schwann cell PMP22 intronic element beta-lactamase assay (AID 624044; calls by dose curve;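 further: 0% = DMSO and -100% = potassium clavulanate positive control; nearly all actives have a fitted effect of over 15% in size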); settings: S16 rat Schwann cells, PMP22 element beta-lactamase FRET, 24 h; ratio activity, negative = inhibition: at 38.3 µM (top of the series)
Method in brief: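 Beta-lactamase reporter under a PMP22 intronic regulatory element in stable S16 rat Schwann cells; 24 h compound exposure. 460 nm blue signal normalized between DMSO (0%) and potassium clavulanate, with 535 nm FRET tracking viability; curves classed by r2 and response.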

[14] = qHTS profiling for inhibitors of Plasmodium falciparum proliferation (AID 504749);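 further: 0% = DMSO vehicle and full inhibition = artemisinin control; nearly all actives have a fitted effect of over 60% in size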; settings: P. falciparum in erythrocytes, SYBR Green DNA, 72 h, at 12.8 µM (top of the series)
Method in brief: (§1)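 Each compound contacts P. falciparum-infected red blood cells for 72 h at 37 C; lysis buffer (Tris, EDTA, saponin, Triton X, SYBR Green I) is added and fluorescence measured next morning; values normalized to controls.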

3D7 = assay: as above; settings: P. falciparum in erythrocytes, SYBR Green DNA, 72 h; series mostly up to 28.7 µM
Method in brief: as §1

AA1029 = assay: as above; settings: P. falciparum in erythrocytes, SYBR Green DNA, 72 h; series mostly up to 28.7 µM
Method in brief: as §1

AS120 = assay: as above; settings: P. falciparum in erythrocytes, SYBR Green DNA, 72 h; series mostly up to 28.7 µM
Method in brief: as §1

ATS189 = assay: as above; settings: P. falciparum in erythrocytes, SYBR Green DNA, 72 h; series mostly up to 28.7 µM
Method in brief: as §1

C2A = assay: as above; settings: P. falciparum in erythrocytes, SYBR Green DNA, 72 h; series mostly up to 28.7 µM
Method in brief: as §1

CP185 = assay: as above; settings: P. falciparum in erythrocytes, SYBR Green DNA, 72 h; series mostly up to 28.7 µM
Method in brief: as §1

CP191 = assay: as above; settings: P. falciparum in erythrocytes, SYBR Green DNA, 72 h; series mostly up to 28.7 µM
Method in brief: as §1

CP194 = assay: as above; settings: P. falciparum in erythrocytes, SYBR Green DNA, 72 h; series mostly up to 28.7 µM
Method in brief: as §1

CP201 = assay: as above; settings: P. falciparum in erythrocytes, SYBR Green DNA, 72 h; series mostly up to 28.7 µM
Method in brief: as §1

CP203 = assay: as above; settings: P. falciparum in erythrocytes, SYBR Green DNA, 72 h; series mostly up to 28.7 µM
Method in brief: as §1

CP211 = assay: as above; settings: P. falciparum in erythrocytes, SYBR Green DNA, 72 h; series mostly up to 28.7 µM
Method in brief: as §1

CP215 = assay: as above; settings: P. falciparum in erythrocytes, SYBR Green DNA, 72 h; series mostly up to 28.7 µM
Method in brief: as §1

CP217 = assay: as above; settings: P. falciparum in erythrocytes, SYBR Green DNA, 72 h; series mostly up to 28.7 µM
Method in brief: as §1

Glucocorticoid receptor (Homo sapiens), sequence (P04150 whole entry, looked up, the tested form may be a part): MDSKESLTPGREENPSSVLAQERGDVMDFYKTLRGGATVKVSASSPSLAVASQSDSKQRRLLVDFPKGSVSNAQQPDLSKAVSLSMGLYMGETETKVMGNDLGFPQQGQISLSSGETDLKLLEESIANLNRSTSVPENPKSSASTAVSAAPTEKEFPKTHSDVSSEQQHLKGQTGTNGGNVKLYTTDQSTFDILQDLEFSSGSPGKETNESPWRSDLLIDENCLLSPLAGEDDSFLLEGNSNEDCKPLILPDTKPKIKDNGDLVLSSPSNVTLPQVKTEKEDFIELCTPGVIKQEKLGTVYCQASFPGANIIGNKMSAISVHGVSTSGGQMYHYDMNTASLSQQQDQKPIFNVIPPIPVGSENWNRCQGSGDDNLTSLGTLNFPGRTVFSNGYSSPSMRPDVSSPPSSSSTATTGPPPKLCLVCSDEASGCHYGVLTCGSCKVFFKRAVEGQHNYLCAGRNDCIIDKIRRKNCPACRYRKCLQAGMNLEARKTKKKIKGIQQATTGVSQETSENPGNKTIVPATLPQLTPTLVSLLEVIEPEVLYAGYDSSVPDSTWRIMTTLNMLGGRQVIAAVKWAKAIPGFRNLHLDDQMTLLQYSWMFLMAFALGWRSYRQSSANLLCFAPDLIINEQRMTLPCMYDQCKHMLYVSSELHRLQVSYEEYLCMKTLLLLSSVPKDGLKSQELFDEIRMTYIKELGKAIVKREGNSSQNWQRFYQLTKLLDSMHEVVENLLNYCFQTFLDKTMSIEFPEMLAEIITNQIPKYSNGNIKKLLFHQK
Ubiquitin carboxyl-terminal hydrolase 1 (Homo sapiens), sequence (O94782 whole entry, looked up): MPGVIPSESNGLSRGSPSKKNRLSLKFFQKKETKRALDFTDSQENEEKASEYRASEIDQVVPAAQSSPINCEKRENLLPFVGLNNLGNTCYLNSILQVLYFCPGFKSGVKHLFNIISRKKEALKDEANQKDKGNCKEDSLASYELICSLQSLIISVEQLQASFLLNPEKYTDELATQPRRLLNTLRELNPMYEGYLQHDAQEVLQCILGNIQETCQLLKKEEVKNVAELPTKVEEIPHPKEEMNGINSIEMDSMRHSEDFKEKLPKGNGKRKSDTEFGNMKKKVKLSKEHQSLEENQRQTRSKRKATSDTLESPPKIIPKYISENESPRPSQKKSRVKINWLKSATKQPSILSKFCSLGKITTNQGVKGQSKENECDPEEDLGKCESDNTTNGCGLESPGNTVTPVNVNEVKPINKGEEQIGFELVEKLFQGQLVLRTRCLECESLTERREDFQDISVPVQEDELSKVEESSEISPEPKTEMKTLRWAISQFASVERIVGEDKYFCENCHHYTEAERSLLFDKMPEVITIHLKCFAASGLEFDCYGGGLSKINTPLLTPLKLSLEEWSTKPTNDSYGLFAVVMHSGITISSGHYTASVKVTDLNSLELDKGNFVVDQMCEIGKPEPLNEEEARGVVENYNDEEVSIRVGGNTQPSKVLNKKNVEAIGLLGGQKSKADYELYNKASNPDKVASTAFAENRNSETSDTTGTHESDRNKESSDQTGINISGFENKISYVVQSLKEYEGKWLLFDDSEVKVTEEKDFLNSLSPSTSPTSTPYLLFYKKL
3',5'-cyclic-AMP phosphodiesterase 4B (Homo sapiens), sequence (Q07343 whole entry, looked up): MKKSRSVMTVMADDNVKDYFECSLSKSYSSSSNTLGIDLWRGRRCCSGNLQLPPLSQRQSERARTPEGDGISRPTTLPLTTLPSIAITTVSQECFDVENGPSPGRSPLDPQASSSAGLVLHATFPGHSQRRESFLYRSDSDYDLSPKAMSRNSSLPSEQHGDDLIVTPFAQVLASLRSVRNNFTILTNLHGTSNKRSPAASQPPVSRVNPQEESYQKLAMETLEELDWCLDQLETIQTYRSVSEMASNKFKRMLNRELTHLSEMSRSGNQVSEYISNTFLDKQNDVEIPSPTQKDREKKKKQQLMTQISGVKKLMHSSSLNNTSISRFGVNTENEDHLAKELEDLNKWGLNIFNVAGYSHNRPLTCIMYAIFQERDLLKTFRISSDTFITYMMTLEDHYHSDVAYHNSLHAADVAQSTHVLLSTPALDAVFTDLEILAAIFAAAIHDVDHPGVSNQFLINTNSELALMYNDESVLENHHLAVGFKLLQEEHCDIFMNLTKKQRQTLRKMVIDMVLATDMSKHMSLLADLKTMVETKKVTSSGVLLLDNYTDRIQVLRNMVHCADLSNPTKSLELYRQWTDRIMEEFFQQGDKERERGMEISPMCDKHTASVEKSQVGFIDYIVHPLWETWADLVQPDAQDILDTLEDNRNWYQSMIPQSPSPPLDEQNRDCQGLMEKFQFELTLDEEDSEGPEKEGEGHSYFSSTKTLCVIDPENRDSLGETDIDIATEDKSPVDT
ATP-dependent 6-phosphofructokinase (Trypanosoma brucei brucei), sequence (O15648 whole entry, looked up): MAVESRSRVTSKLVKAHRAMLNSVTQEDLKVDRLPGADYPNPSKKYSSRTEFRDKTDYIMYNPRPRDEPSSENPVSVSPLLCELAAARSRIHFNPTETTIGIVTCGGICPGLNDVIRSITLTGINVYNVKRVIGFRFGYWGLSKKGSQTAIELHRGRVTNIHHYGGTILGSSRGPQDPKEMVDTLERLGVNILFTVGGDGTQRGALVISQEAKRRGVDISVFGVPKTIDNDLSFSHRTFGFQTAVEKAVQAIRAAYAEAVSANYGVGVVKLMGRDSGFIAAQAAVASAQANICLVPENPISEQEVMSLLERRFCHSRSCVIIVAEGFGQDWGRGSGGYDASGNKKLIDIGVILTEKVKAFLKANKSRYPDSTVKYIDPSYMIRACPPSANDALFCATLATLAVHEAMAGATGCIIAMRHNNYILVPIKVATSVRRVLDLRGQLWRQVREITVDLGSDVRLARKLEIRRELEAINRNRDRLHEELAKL
Luciferin 4-monooxygenase (Photinus pyralis), sequence (P08659 whole entry, looked up): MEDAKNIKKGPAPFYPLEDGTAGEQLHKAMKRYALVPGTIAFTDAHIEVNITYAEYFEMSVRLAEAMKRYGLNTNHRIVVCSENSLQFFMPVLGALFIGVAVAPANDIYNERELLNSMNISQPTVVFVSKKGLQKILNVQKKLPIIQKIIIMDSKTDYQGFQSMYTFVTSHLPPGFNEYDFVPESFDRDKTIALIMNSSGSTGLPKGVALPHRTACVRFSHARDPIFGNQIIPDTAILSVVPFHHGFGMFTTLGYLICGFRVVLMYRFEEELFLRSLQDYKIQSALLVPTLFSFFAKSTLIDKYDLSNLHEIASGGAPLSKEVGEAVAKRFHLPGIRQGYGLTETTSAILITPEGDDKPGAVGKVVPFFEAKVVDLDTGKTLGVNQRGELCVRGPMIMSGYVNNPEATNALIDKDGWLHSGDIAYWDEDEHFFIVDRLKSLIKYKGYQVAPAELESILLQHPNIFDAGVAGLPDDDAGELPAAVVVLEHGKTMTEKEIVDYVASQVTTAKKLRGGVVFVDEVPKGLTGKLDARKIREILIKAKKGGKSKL

CN(C)[C@H]1C(=O)C(C(N)=O)=C(O)[C@]2(O)C(=O)C3=C(O)c4c(O)cccc4[C@@](C)(O)[C@H]3C[C@@H]12
inactive: activity change, negative = inhibition [1] 11.4% | activity change, negative = inhibition [2] -2.46% | outcome [3] | Potency [4] > 20.6 µM | Potency [5] > 20.6 µM | outcome [6] | outcome [7] | outcome [8] | Potency [9] | Potency [10] | Potency [11] | Potency [12] | Potency [13] | activity, negative = inhibition ([14]; parasite line A) -27.8% | activity, negative = inhibition ([14]; parasite line B) -27.1% | Potency (3D7) | Potency (AA1029) | Potency (AS120) | Potency (ATS189) | Potency (C2A) | Potency (CP185) | Potency (CP191) | Potency (CP194) | Potency (CP201) | Potency (CP203) | Potency (CP211) | Potency (CP215) | Potency (CP217)
